Test results taken from PubChem BioAssay (EPA / NIEHS).
Results filed as inconclusive are left out. Activity calls are given as the source filed them. How the source made its calls: active means hit-call score of the fitted dose curve at least 0.9, where 1 is the maximum; inconclusive means response in the unintended direction; inactive means score below 0.9.

target: rat Thyrotropin Releasing Hormone Receptor (TRH), Trhr (gene 25570) (UniProt Q01717); experiment: NVS_GPCR_rTRH: NovaScreen (NVS) G Protein-Coupled Receptor Assay for rat Thyrotropin Releasing Hormone Receptor (TRH) (AID 2283329);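 further: hit means lower bound tracer signal versus DMSO baseline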
Sequence (Q01717 whole entry, looked up): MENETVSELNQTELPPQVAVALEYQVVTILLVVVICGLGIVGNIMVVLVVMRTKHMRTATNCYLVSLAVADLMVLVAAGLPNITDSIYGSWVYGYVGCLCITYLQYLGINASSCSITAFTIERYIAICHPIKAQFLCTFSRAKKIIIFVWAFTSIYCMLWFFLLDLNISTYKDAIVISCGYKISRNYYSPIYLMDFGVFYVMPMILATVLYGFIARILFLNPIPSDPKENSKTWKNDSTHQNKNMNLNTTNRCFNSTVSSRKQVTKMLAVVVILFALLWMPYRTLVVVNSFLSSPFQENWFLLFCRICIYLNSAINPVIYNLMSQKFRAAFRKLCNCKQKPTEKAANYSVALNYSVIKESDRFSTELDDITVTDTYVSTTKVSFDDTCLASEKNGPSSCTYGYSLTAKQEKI
Experimental: NVS_GPCR_rTRH is a biochemical, single-readout assay that uses extracted gene-proteins from Rat forebrain membranes in a tissue-based cell-free assay. Measurements were taken 4 hours after chemical dosing in a 48-well plate.NVS_GPCR_rTRH is one of one assay component(s) measured or calculated from the NVS_GPCR_rTRH assay. It is designed to make measurements of radioligand binding, a form of binding reporter, as detected with scintillation counting signals by Filter-based radiodetection technology.Data from the assay component NVS_GPCR_rTRH was analyzed into 1 assay endpoint. This assay endpoint, NVS_GPCR_rTRH, was analyzed in the positive analysis fitting direction relative to DMSO as the negative control and baseline of activity. Using a type of binding reporter, loss-of-signal activity can be used to understand changes in the binding as they relate to the gene Trhr. Furthermore, this assay endpoint can be referred to as a primary readout, because the performed assay has only produced 1 assay endpoint. To generalize the intended target to other relatable targets, this assay endpoint is annotated to the gpcr intended target family, where the subfamily is rhodopsin-like receptor.
Binding assays used specific radioligands (tritiated, iodinated) with non-radioactive competitive displacement ligands in agonist or antagonist protocols (as indicated) and various reference compounds and inhibitors to titrate specific binding to receptors and transporters. Most enzyme assays (CYPs, kinases, phosphatases, proteases, HDACs) used recombinant protein and specific substrates (fluorescence mostly, some colorimetric and radioactive) and inhibitors, followed by a biochemical separation of substrate and product. All assays for the biochemical HTS were initially run in duplicate at a single concentration (10 uM for CYP450 assays and 25 uM for all others). […] Each assay was run with positive and negative controls, and concurrent controls on every plate. The follow-up (secondary) screen tested active chemical-pairs in concentration series, as well as a few additional assays not tested in the primary screen, some selected negative inactives, and several cases re-run in the concentration series for confirmatory purposes.

outcome, inactive:
OCCN1CCNCC1
CCCC/C=C\CCCCCCCCCC=O
CC1(C)[C@@H]2CC[C@@]1(C)[C@H](O)C2
OCCOCCOCCOCCO
C=CCOc1nc(OCC=C)nc(OCC=C)n1
CC1COc2ccccc2N1C(=O)C(Cl)Cl (configuration not stated)
NCCCN1CCOCC1
CN(C)CCCN
CCN(CC)c1ccc2c(-c3ccccc3C(=O)O)c3ccc(=[N+](CC)CC)cc-3oc2c1
O=C(Cl)c1cccc(C(=O)Cl)c1
CC(C)(C#N)c1cc(Cn2cncn2)cc(C(C)(C)C#N)c1
O=C(O)c1ccc(C(=O)O)cc1
CC(C)C[C@H]1C(=O)N2CCC[C@H]2[C@]2(O)O[C@](NC(=O)[C@@H]3C=C4c5cccc6[nH]c(Br)c(c56)C[C@H]4N(C)C3)(C(C)C)C(=O)N12
C[Si](O[Si](C)(C)C)O[Si](C)(C)C
C=C(C)C(=O)O
CCCCCCCCCCCCN
CC1=CC(=O)NS(=O)(=O)O1
